From PubChem BioAssay
ASK1 inh – inhibitors of human ASK1 kinase. Q99683. inhibition, % at 7.44 µM. AlphaScreen MKK6 phosphorylation by ASK1, luminescence. hit rate 0.99% among 22,000; in the data active = inhibition above about 35%
Target sequence (Q99683 whole entry, looked up): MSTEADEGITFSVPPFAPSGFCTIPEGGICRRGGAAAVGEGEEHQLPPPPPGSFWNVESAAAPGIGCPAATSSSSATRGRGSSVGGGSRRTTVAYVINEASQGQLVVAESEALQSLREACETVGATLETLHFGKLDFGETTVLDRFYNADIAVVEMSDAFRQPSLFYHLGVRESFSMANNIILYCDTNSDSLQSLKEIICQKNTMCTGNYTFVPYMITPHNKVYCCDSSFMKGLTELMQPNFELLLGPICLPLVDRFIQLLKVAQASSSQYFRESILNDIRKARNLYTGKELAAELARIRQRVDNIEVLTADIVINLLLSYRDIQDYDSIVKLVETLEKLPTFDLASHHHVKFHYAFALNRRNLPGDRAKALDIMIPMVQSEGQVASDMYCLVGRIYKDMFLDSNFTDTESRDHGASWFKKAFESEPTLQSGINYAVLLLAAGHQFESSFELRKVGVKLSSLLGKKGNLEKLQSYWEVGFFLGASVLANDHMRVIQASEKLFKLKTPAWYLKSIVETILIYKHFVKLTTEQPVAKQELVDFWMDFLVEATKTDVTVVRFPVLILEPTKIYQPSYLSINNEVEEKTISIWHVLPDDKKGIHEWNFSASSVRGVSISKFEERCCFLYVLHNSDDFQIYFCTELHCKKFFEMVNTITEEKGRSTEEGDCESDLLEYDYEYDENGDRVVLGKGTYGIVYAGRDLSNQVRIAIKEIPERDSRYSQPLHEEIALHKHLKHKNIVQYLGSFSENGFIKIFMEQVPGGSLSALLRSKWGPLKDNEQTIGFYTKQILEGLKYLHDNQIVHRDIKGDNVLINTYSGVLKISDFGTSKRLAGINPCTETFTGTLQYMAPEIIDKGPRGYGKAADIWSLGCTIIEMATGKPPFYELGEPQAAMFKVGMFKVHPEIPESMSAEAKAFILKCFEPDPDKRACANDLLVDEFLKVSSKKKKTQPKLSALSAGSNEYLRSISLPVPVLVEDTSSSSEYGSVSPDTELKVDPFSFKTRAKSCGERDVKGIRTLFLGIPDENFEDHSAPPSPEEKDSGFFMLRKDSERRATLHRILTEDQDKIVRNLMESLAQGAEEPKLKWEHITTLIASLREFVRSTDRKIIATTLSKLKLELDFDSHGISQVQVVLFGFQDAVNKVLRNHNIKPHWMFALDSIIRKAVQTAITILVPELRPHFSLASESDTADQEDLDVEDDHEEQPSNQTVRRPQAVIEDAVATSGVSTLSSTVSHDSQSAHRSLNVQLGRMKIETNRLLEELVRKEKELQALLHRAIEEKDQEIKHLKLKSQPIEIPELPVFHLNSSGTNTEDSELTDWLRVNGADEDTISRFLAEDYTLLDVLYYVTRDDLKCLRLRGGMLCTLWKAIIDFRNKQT
ULK1 inh – blocks human autophagy kinase ULK1 | AlphaScreen Atg13 phosphorylation by ULK1, luminescence | AID 1259251 | O75385 | inhibition, % at 5.96 µM | hit rate 1.9% among 30,000; in the data active = inhibition above about 43%
TruHits interf – AlphaScreen optical interference dose response, ASK1 counter-screen; shares compounds with ASK1 inh; AlphaScreen TruHits beads, signal interference counterscreen; IC50, µM; hit rate 20% among 220; AID 1159604;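 active = IC50 of 10 µM or lower in the counterscreen; inactive = IC50 above 10 µM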;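 also: loss of AlphaScreen light from TruHits beads alone with no ASK1 enzyme present; potency of signal reduction so a low IC50 flags an assay artifact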
A number is an active result; - = inactive; . = not tested or not shown; ! = not active in a repeat. Hits are enriched below; roughly 2.4% of the tested compounds scored in any of these assays.

SMILES	ASK1 inh	ULK1 inh	TruHits interf
O=C(NC1CC1)c1ccc2nc(-c3cccs3)sc2c1	-	-	.
Cc1nc(NCc2ccccc2)cc(-c2cncc(-c3ccc(F)cc3)c2)n1	.	-	.
Cc1cccc(-c2nc(C)cc(NCCc3ccccn3)n2)c1	-	-	.
Cc1sc2ccc(Br)cc2[n+]1CCC(=O)O	.	-	.
CN1CCN(C(=O)c2ccc(-c3nc(Nc4ccc(N5CCOCC5)cc4)c4ncn(-c5ccccc5)c4n3)cc2)CC1	-	-	.
OC1CCN(c2ccc(Nc3nccc(-c4cc(F)cc(N5CCN(C6CC6)CC5)c4)n3)cc2)CC1	41	55	-
O=C1C(=O)N(c2nccs2)C(c2cccs2)/C1=C(\O)c1ccc(F)cc1 (configuration not stated)	.	-	.
COc1cc2nc(Cl)nc(Nc3ccc4c(c3)OCO4)c2cc1OC	-	-	.
CNC(=O)c1ncccc1Nc1cc(Nc2ccc3c(c2)CC(=O)N3)ncc1C(F)(F)F	-	-	.
CCCCC(CC)COC(=O)C(C#N)=C(c1ccccc1)c1ccccc1 (configuration not stated)	.	-	.
CNC(=O)c1ccccc1Nc1cc(NC(=O)C(OC)c2ccccc2)ncc1C(F)(F)F (configuration not stated)	-	-	.
CC1(C)CC(=O)C=C(NNC(=O)CC2(C)OCCCO2)C1	.	-	.
O=C(Cc1cn(-c2ccc(NCCCN3CCCC3=O)nn2)c2ccccc12)Nc1ccccc1	-	-	.
Cc1ccc(-c2ncn(-c3ccc(Nc4nccc(-c5cncc(N6CCOCC6)c5)n4)cc3)n2)cn1	41	-	-
O=C1CCCN1CCCNc1ccnc(N2CCN(c3ccccn3)CC2)n1	-	-	.
N#Cc1cc(-c2ccnc(Nc3ccc(-n4cnc(C(F)(F)F)n4)cc3)n2)ccc1N1CCC(O)CC1	-	-	.
c1cc(-c2ccc3[nH]ncc3c2)nc(Nc2ccc(N3CCOCC3)cc2)n1	37.7	64.8	-
COc1ccc(CCNc2nc(N3CCN(Cc4ccc5c(c4)OCO5)CC3)nc3c2ncn3C2CCCCC2)cc1	48	-	-
FC(F)(F)c1cc(-c2ccnc(Nc3ccc(N4CCOCC4)cc3)n2)cc(N2CCOCC2)c1	45.3	-	-
Cc1cc(NCc2cccc(C(F)(F)F)c2)nc(Nc2cccc(N(C)C)c2)n1	40.1	-	-
CN(C)c1cccc(Nc2nc(NCCc3ccc(O)cc3)c3ncn(C4CCCCC4)c3n2)c1	38	-	-
Cc1nc(C)n(-c2ccc(Nc3nc(-c4cnn(C)c4)cc(N4CCOCC4)n3)cc2)n1	-	-	.
COc1cc2nc(Nc3ccc(N4CCOCC4)cc3)nc(NCCOc3ccccc3)c2cc1OC	57	-	5.8
O=C1CCCN1CCCNc1nc(NC2CCN(Cc3ccccc3)CC2)nc2nc[nH]c12	-	-	.
NC(=O)c1ccccc1Nc1cc(NC(=O)Cc2ccc(F)cc2)ncc1C(F)(F)F	-	-	.
SMILES	ASK1 inh	ULK1 inh	TruHits interf
O=C(NCc1nc2ccccc2[nH]1)c1ccc2nc(N3CCCC3CO)sc2c1 (configuration not stated)	-	-	.
Cc1noc(C)c1-c1nc(Nc2ccc(Oc3ccccc3)cc2)c2ncn(-c3ccccc3)c2n1	-	-	.
O=C(NCCc1ccc(O)cc1)c1cnc(Nc2cnccn2)s1	-	-	.
c1ccc(-n2cnc3c(NCc4cccnc4)nc(Nc4ccc(N5CCOCC5)cc4)nc32)cc1	39	-	-
OC1CCC(Nc2nc(NC3CCN(Cc4ccccc4)CC3)c3ncn(-c4ccccc4)c3n2)CC1 (configuration not stated)	-	-	.
COc1ccc2c(c1)C[C@H](C(=O)Nc1ccc(-c3cn[nH]c3)cc1OCCN(C)C)CO2	-	-	.
CCNc1nc(NCCc2ccc(O)cc2)c2[nH]cnc2n1	-	-	.
COc1cc2nc(Nc3ccc(-n4ccnc4)cc3)nc(Nc3ccccc3)c2cc1OC	-	-	.
CCCN1CCC2(CC1)NC(=O)N(CC(=O)Nc1cccc(F)c1)C2=O	.	-	.
FC(F)(F)c1ccc(Cn2cnc3c(NCc4cccc(C(F)(F)F)c4)nc(Nc4ccc5ncccc5c4)nc32)cc1	40.0	-	-
CC(C)n1cnc2c(NCCO)nc(Nc3cccc(N(C)C)c3)nc21	-	-	.
CC(=O)Nc1ccc(-c2cn[nH]c2)cc1OCCN(C)C	-	-	.
COc1cc(Nc2nc(-c3ccc(C(N)=O)cc3)nc3c2ncn3C2CCCCC2)cc(OC)c1OC	40.4	-	-
CC(C)n1cnc2c(Nc3ccc4c(c3)OCO4)nc(N3CCC(N4CCOCC4)CC3)nc21	-	-	.
O=C(C1CCCCN1S(=O)(=O)c1ccc(Cl)s1)N1CCOCC1 (configuration not stated)	.	-	.
O=C(Nc1ccc(-c2ncnc3[nH]ccc23)cc1)C1COc2ccccc2O1 (configuration not stated)	38	-	-
CCN(CC)c1nc(Nc2ccc3c(c2)OCO3)nc(N2CCC(N3CCOCC3)CC2)n1	39	-	-
c1ccc2c(Nc3cc(NCCN4CCOCC4)ncn3)nccc2c1	-	-	.
CCCNc1nc(Nc2ccc(N3CCOCC3)cc2)ncc1C	-	-	.
CC(C)n1cnc2c(NCCOc3ccccc3)nc(Cl)nc21	-	-	.
COc1cc2nc(-c3ccc(C(N)=O)cc3)nc(Nc3ccccc3)c2cc1OC	-	-	.
OCCNc1nc(Nc2ccc3ncccc3c2)nc2c1ncn2Cc1ccc(C(F)(F)F)cc1	-	-	.
O=C(Nc1ccc(Oc2ccccc2)cc1)c1cc(N2CCc3ccccc3C2)nc2ccccc12	-	-	.
Cc1nc(C)n(-c2ccc(Nc3nccc(-c4cc(F)cc(-c5cn[nH]c5C)c4)n3)cc2)n1	36	-	-
CC(C)n1cnc2c(NC3CC3)nc(N3CCN(c4ccccn4)CC3)nc21	43	-	-
SMILES	ASK1 inh	ULK1 inh	TruHits interf
Cc1noc(C)c1-c1ccc(C(=O)Nc2ccccc2)s1	-	-	.
c1ccc(CN2CCC(Nc3nc(Nc4ccc(N5CCOCC5)cc4)nc4nc[nH]c34)CC2)cc1	36.4	-	-
FC(F)(F)c1ccc(Cn2cnc3c(Nc4ccc(N5CCOCC5)cc4)nc(NC4CCN(Cc5ccccc5)CC4)nc32)cc1	36.6	-	-
COc1cc2nc(Nc3cccc(N(C)C)c3)nc(Nc3ccc(N4CCOCC4)cc3)c2cc1OC	56	-	6.4
CN(C)c1cccc(Nc2nc(NCCc3ccc(O)cc3)c3ncn(-c4ccccc4)c3n2)c1	37	-	-
C=C(Cc1cc(C(=O)NCCOC)ccc1O)C(=O)Nc1ccc(-c2cn[nH]c2)cc1SCCN1CCCC1	-	-	.
c1ccc(CN2CCC(Nc3nc(Nc4ccc(N5CCOCC5)cc4)nc4c3ncn4C3CCCCC3)CC2)cc1	50	-	8.1
Nc1nc(Nc2ccc(N3CCOCC3)cc2)cc(NC2CCN(Cc3ccccc3)CC2)n1	43!	-	-
CN(C)c1cccc(Nc2nc(NCCc3ccc(O)cc3)c3ncn(Cc4ccc(C(F)(F)F)cc4)c3n2)c1	37	-	-
CCN(CC)C(=O)C1CCCN(c2cccc(C(=O)NCCN3CCOCC3)n2)C1 (configuration not stated)	-	-	.
c1ccc(Nc2cc(-c3ccnc(Nc4ccc(N5CCOCC5)cc4)c3)nn2-c2ccccc2)cc1	40.8	-	-
O=C(NCCN1CCOCC1)c1cccc(-n2ncc3cc(Nc4c(F)cccc4[N+](=O)[O-])ccc32)c1	44	-	-
COc1ccc(CCNc2nc(Nc3ccc(N4CCOCC4)cc3)nc3c2ncn3-c2ccsc2)cc1	37	-	7.4
Cn1cc(-c2ccc3cnc(Nc4ccc(-n5cnc(N6CCOCC6)n5)cc4)nc3c2C(F)(F)F)cn1	-	-	.
CS(=O)(=O)Nc1cccc(-c2ccnc(Nc3cccc(S(N)(=O)=O)c3)n2)c1	-	-	.
COc1cc2nc(Nc3cc(OC)c(OC)c(OC)c3)nc(Nc3ccc(N4CCOCC4)cc3)c2cc1OC	48	-	7.2
